Experimental findings from publication PMC11006913 are described below.

Substitutions are numbered along the chain they refer to.

Common to all, as to assay: PBM; 200 nM protein, PBS
Holding throughout (settings): dsDNA, one strand shown

The target in test [1] is T1, SIX6 (Homo sapiens, UniProt O95475 114-200, L167I).
T1 sequence: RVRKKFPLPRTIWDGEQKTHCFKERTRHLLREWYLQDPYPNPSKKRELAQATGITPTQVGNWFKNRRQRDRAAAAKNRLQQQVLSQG

Test [2] deals with T2, SIX6 (Homo sapiens, UniProt O95475 114-200, L143V).
T2 sequence: T1 sequence with L30V, I54L

Test [3] has as its target T3, SIX6 (Homo sapiens, UniProt O95475 114-200, H141N).
T3 sequence: T1 sequence with H28N, I54L

Test [4] deals with T4, SIX6 (Homo sapiens, UniProt O95475 114-200, T165P).
T4 sequence: T1 sequence with T52P, I54L

Test [5] has as its target T5, SIX6 (Homo sapiens, UniProt O95475 114-200, L167M).
T5 sequence: T1 sequence with I54M

In test [6] the target is T6, SIX6 (Homo sapiens, UniProt O95475 114-200, L143M).
T6 sequence: T1 sequence with L30M, I54L

Test [7] concerns the target T7, SIX6 (Homo sapiens, UniProt O95475 114-200, L143I).
T7 sequence: T1 sequence with L30I, I54L

Test [8] concerns the target T8, SIX6 (Homo sapiens, UniProt O95475 114-200, T165G).
T8 sequence: T1 sequence with T52G, I54L

Test [9] concerns the target T9, SIX6 (Homo sapiens, UniProt O95475 114-200, T139Q).
T9 sequence: T1 sequence with T26Q, I54L

In test [10] the target is T10, SIX6 (Homo sapiens, UniProt O95475 114-200, T165A).
T10 sequence: T1 sequence with T52A, I54L

Test [11] addresses T11, SIX6 (Homo sapiens, UniProt O95475 114-200, L167V).
T11 sequence: T1 sequence with I54V

Test [12] addresses T12, SIX6 (Homo sapiens, UniProt O95475 114-200).
T12 sequence: T1 sequence with I54L

Test [13] addresses T13, SIX6 (Homo sapiens, UniProt O95475 114-200, T165I).
T13 sequence: T1 sequence with T52I, I54L

On to CTGCGGAC, for which the binding signal was 8.88 upbm affinity estimate (log intensity, higher = more binding, comparable within an allelic series) with SIX6 [1]; 8.75 upbm affinity estimate (log intensity, higher = more binding, comparable within an allelic series) with SIX6 [2]; 8.87 upbm affinity estimate (log intensity, higher = more binding, comparable within an allelic series) in the test with SIX6 [3]; 8.83 upbm affinity estimate (log intensity, higher = more binding, comparable within an allelic series) in the test with SIX6 [4]; 8.84 upbm affinity estimate (log intensity, higher = more binding, comparable within an allelic series) in the test with SIX6 [5]; 8.84 upbm affinity estimate (log intensity, higher = more binding, comparable within an allelic series) with SIX6 [6]. For the same sequence, the binding signal with SIX6 [7] is 8.83 upbm affinity estimate (log intensity, higher = more binding, comparable within an allelic series); in the test with SIX6 [8], 8.91 upbm affinity estimate (log intensity, higher = more binding, comparable within an allelic series); in the test with SIX6 [9] it was 9.05 upbm affinity estimate (log intensity, higher = more binding, comparable within an allelic series); with SIX6 [10] it was 8.83 upbm affinity estimate (log intensity, higher = more binding, comparable within an allelic series); with SIX6 [11] it was 8.84 upbm affinity estimate (log intensity, higher = more binding, comparable within an allelic series); in the test with SIX6 [12] it was 8.84 upbm affinity estimate (log intensity, higher = more binding, comparable within an allelic series). Moreover, in the test with SIX6 [13], the binding signal was 8.85 upbm affinity estimate (log intensity, higher = more binding, comparable within an allelic series).
For the sequence AGCGCAGG, the binding signal with SIX6 [1] was 9.08 upbm affinity estimate (log intensity, higher = more binding, comparable within an allelic series); with SIX6 [2], 8.96 upbm affinity estimate (log intensity, higher = more binding, comparable within an allelic series); with SIX6 [3], 9.05 upbm affinity estimate (log intensity, higher = more binding, comparable within an allelic series); with SIX6 [4], 8.99 upbm affinity estimate (log intensity, higher = more binding, comparable within an allelic series); with SIX6 [5], 9.06 upbm affinity estimate (log intensity, higher = more binding, comparable within an allelic series); in the test with SIX6 [6] it was 9.04 upbm affinity estimate (log intensity, higher = more binding, comparable within an allelic series). Also, the binding signal with SIX6 [7] is 9.01 upbm affinity estimate (log intensity, higher = more binding, comparable within an allelic series); with SIX6 [8], 9.15 upbm affinity estimate (log intensity, higher = more binding, comparable within an allelic series); with SIX6 [9], 9.1 upbm affinity estimate (log intensity, higher = more binding, comparable within an allelic series); with SIX6 [10] it was 9.08 upbm affinity estimate (log intensity, higher = more binding, comparable within an allelic series); in the test with SIX6 [11], 9.04 upbm affinity estimate (log intensity, higher = more binding, comparable within an allelic series); in the test with SIX6 [12], 9.02 upbm affinity estimate (log intensity, higher = more binding, comparable within an allelic series). In addition, the binding signal in the test with SIX6 [13] was 9.03 upbm affinity estimate (log intensity, higher = more binding, comparable within an allelic series).
Consider CGGGAAGC, for which the binding signal was 9.04 upbm affinity estimate (log intensity, higher = more binding, comparable within an allelic series) in the test with SIX6 [1]; 8.99 upbm affinity estimate (log intensity, higher = more binding, comparable within an allelic series) with SIX6 [2]; 9 upbm affinity estimate (log intensity, higher = more binding, comparable within an allelic series) with SIX6 [3]; 9.05 upbm affinity estimate (log intensity, higher = more binding, comparable within an allelic series) with SIX6 [4]; 9.01 upbm affinity estimate (log intensity, higher = more binding, comparable within an allelic series) with SIX6 [5]; 8.96 upbm affinity estimate (log intensity, higher = more binding, comparable within an allelic series) with SIX6 [6]. Also, the binding signal with SIX6 [7] is 9.03 upbm affinity estimate (log intensity, higher = more binding, comparable within an allelic series); with SIX6 [8], 9.03 upbm affinity estimate (log intensity, higher = more binding, comparable within an allelic series); with SIX6 [9] it was 9.07 upbm affinity estimate (log intensity, higher = more binding, comparable within an allelic series); with SIX6 [10] it was 9.03 upbm affinity estimate (log intensity, higher = more binding, comparable within an allelic series); in the test with SIX6 [11] it was 9.01 upbm affinity estimate (log intensity, higher = more binding, comparable within an allelic series); with SIX6 [12] it was 8.93 upbm affinity estimate (log intensity, higher = more binding, comparable within an allelic series). Also, the binding signal in the test with SIX6 [13] is 8.99 upbm affinity estimate (log intensity, higher = more binding, comparable within an allelic series).
CCCAGCCG: the binding signal in the test with SIX6 [1] was 9.06 upbm affinity estimate (log intensity, higher = more binding, comparable within an allelic series); in the test with SIX6 [2], 8.82 upbm affinity estimate (log intensity, higher = more binding, comparable within an allelic series); in the test with SIX6 [3] it was 9.12 upbm affinity estimate (log intensity, higher = more binding, comparable within an allelic series); in the test with SIX6 [4] it was 8.84 upbm affinity estimate (log intensity, higher = more binding, comparable within an allelic series); in the test with SIX6 [5], 9.01 upbm affinity estimate (log intensity, higher = more binding, comparable within an allelic series); with SIX6 [6], 8.87 upbm affinity estimate (log intensity, higher = more binding, comparable within an allelic series). The binding signal was 8.92 upbm affinity estimate (log intensity, higher = more binding, comparable within an allelic series) with SIX6 [7]; 9.07 upbm affinity estimate (log intensity, higher = more binding, comparable within an allelic series) with SIX6 [8]; 9.24 upbm affinity estimate (log intensity, higher = more binding, comparable within an allelic series) with SIX6 [9]; 9.06 upbm affinity estimate (log intensity, higher = more binding, comparable within an allelic series) with SIX6 [10]; 8.98 upbm affinity estimate (log intensity, higher = more binding, comparable within an allelic series) in the test with SIX6 [11]; 9.03 upbm affinity estimate (log intensity, higher = more binding, comparable within an allelic series) with SIX6 [12]. Also, in the test with SIX6 [13], the binding signal is 9.05 upbm affinity estimate (log intensity, higher = more binding, comparable within an allelic series).
For GCACGCCC, the binding signal in the test with SIX6 [1] was 8.91 upbm affinity estimate (log intensity, higher = more binding, comparable within an allelic series); in the test with SIX6 [2], 8.8 upbm affinity estimate (log intensity, higher = more binding, comparable within an allelic series); with SIX6 [3], 8.92 upbm affinity estimate (log intensity, higher = more binding, comparable within an allelic series); with SIX6 [4], 8.82 upbm affinity estimate (log intensity, higher = more binding, comparable within an allelic series); with SIX6 [5], 8.88 upbm affinity estimate (log intensity, higher = more binding, comparable within an allelic series); with SIX6 [6], 8.84 upbm affinity estimate (log intensity, higher = more binding, comparable within an allelic series). For the same sequence, the binding signal with SIX6 [7] was 8.88 upbm affinity estimate (log intensity, higher = more binding, comparable within an allelic series); with SIX6 [8] it was 8.97 upbm affinity estimate (log intensity, higher = more binding, comparable within an allelic series); in the test with SIX6 [9], 8.92 upbm affinity estimate (log intensity, higher = more binding, comparable within an allelic series); in the test with SIX6 [10], 8.91 upbm affinity estimate (log intensity, higher = more binding, comparable within an allelic series); with SIX6 [11], 8.87 upbm affinity estimate (log intensity, higher = more binding, comparable within an allelic series); with SIX6 [12], 8.94 upbm affinity estimate (log intensity, higher = more binding, comparable within an allelic series). Also, the binding signal with SIX6 [13] was 8.8 upbm affinity estimate (log intensity, higher = more binding, comparable within an allelic series).
For AGCGCCCG, the binding signal was 9.03 upbm affinity estimate (log intensity, higher = more binding, comparable within an allelic series) with SIX6 [1]; 8.99 upbm affinity estimate (log intensity, higher = more binding, comparable within an allelic series) with SIX6 [2]; 9.03 upbm affinity estimate (log intensity, higher = more binding, comparable within an allelic series) with SIX6 [3]; 9.05 upbm affinity estimate (log intensity, higher = more binding, comparable within an allelic series) in the test with SIX6 [4]; 9.04 upbm affinity estimate (log intensity, higher = more binding, comparable within an allelic series) with SIX6 [5]; 9.02 upbm affinity estimate (log intensity, higher = more binding, comparable within an allelic series) in the test with SIX6 [6]. Also, the binding signal in the test with SIX6 [7] was 8.98 upbm affinity estimate (log intensity, higher = more binding, comparable within an allelic series); with SIX6 [8], 8.98 upbm affinity estimate (log intensity, higher = more binding, comparable within an allelic series); with SIX6 [9], 8.94 upbm affinity estimate (log intensity, higher = more binding, comparable within an allelic series); with SIX6 [10] it was 8.98 upbm affinity estimate (log intensity, higher = more binding, comparable within an allelic series); in the test with SIX6 [11], 8.97 upbm affinity estimate (log intensity, higher = more binding, comparable within an allelic series); with SIX6 [12], 8.99 upbm affinity estimate (log intensity, higher = more binding, comparable within an allelic series). Besides, the binding signal in the test with SIX6 [13] is 9 upbm affinity estimate (log intensity, higher = more binding, comparable within an allelic series).
